According to the supplement of paper PMC6555819:

Legend:
Assay in all cases: PBM binding z-score (relative to random genomic background probes); higher = stronger binding; sequences stand for … in GC…GCGATTGACAGCGTAGAATGAAGG
[1] = system: RARb homodimer (NR concentration 270 nM)
Procedure, shortened: (§1)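 For binding z-scores, the reference was random background probes on custom Agilent 4×180K protein-binding microarrays. These arrays were incubated 1 h with ligand-free nuclear receptor dimers in PBS pH 7.4, 2% milk, 0.02% Triton X-100, 1 mM DTT, 0.2 mg/mL BSA and 0.4 mg/ml salmon testes DNA. Fluorescence was scanned after antibody detection of each partner (one per run) and regression-normalized.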

[2] = system: RARg:RXRa (NR concentration 270 nM, RXRa partner concentration 90 nM)
Procedure, shortened: as §1

[3] = system: RARg homodimer (NR concentration 270 nM)
Procedure, shortened: as §1

[4] = system: RXRa DBDmut IVT, anti-RXR (DBD mutation: RXRa K156A/R161A, NR concentration 90 nM)
Procedure, shortened: as §1

[5] = system: RXRa homodimer (NR concentration 180 nM)
Procedure, shortened: as §1

[6] = system: THRa:RXRa (NR concentration 90 nM, RXRa partner concentration 90 nM)
Procedure, shortened: as §1

[7] = system: THRa homodimer (NR concentration 90 nM)
Procedure, shortened: as §1

[8] = system: VDR homodimer (NR concentration 270 nM)
Procedure, shortened: as §1

Row | Sequence | PBM binding z-score [1] | PBM binding z-score [2] | PBM binding z-score [3] | PBM binding z-score [4] | PBM binding z-score [5] | PBM binding z-score [6] | PBM binding z-score [7] | PBM binding z-score [8]
1 | CGTCCAAGGTCAGCAGGTCCGTGAAAGCGACGTG | 4.13 | 5.15 | 5.97 | 2.96 | 3.76 | 3.59 | 1.92 | 2.71
2 | TGTCAAAGTTCAAAGGTAACGAAAGTATCCACAC | 3.89 | 6.36 | 6.02 | 4.4 | 7.81 | 2.97 | 0.0782 | 4.73
3 | AGTCAAAGTTCACTAGGTAACGAAAGATTCAGCT | 3.45 | 4.86 | 5.55 | 3.95 | 3.92 | 1.85 | 0.1 | 3.69
4 | ATCTCTAGGTAAGACTCAGTTCATTGAAGAACGC | 0.892 | 0.375 | 0.586 | 1.31 | 0.538 | 1.58 | 0.923 | 3.67
5 | CCTAGTTGGTCAGGAGGTCACACAACGGATATGA | 4.4 | 5.09 | 4.4 | 0.815 | 4.82 | 3.56 | 2.25 | 2.5
6 | TCTTGGAGGACACGAAAGGTCAGAGCTCGACATC | 4.63 | 5.1 | 5.47 | 1.26 | 4.25 | 3.89 | 1.31 | 1.48
7 | TCTTGTAGATCAATAGAGGTTTAGAAAGTGCGCT | -0.294 | -0.0286 | -0.308 | 0.603 | 0.0167 | 0.294 | -0.767 | 0.0472
8 | TATATTAGTTGATTAGGGCAACCGAAACAGCGGA | 0.779 | 0.789 | 1.19 | 0.252 | 0.43 | 0.944 | 0.495 | 0.982
9 | ATATGTAGGTTACATCCGGGTCATGCAGGCTATG | 2.93 | 3.76 | 2.25 | 0.707 | 3.4 | 4 | 2.29 | 1.76
10 | CCTACTGGGCCACAAAAGGTCATTGATTCAGTGA | 4.58 | 4.47 | 3.91 | 0.362 | 4.76 | 3.73 | 0.921 | 1.92
11 | CAAACTAGGTCAAAGGTCAATGTCGAGCCAACCA | 5.2 | 8.62 | 7.28 | 3.16 | 9.99 | 4.71 | 1.71 | 3.03
12 | GCTAGCAGGCCATTTGGGTCAGTCAATGACGGGC | 1.42 | 0.49 | 1.01 | -0.27 | 0.218 | 0.812 | -0.371 | -0.151
13 | CGAACTAGGTCATTGCCAGGACAGTGAATAGTAA | 2.72 | 4.1 | 4.21 | 2.5 | 2.73 | 3.32 | 1.54 | 1.49
14 | GAGACAGGGTCAGCTAGAGGCCAGAGTATGGAAA | 3.05 | 6.57 | 4.77 | 1.03 | 4.3 | 3.06 | 0.161 | 0.581
15 | CATACAGAGTCAGCTAGGCCAGAGTAGGGACGGC | -0.0712 | -0.273 | 0.105 | -0.231 | -0.193 | -0.152 | -0.18 | -0.481
16 | TAGGCTAGGTCATGCGGGCCAGTATAGTGTCGGC | 3.1 | 3.73 | 4.44 | 0.47 | 3.14 | 2.77 | 0.748 | 0.519
17 | CGTCAAAGTTCAACTAAGGTAACATAAAGCACGC | 4.23 | 5.98 | 6.47 | 4.9 | 5.01 | 5.25 | 1.77 | 3.89

Row | Sequence | PBM binding z-score [1] | PBM binding z-score [2] | PBM binding z-score [3] | PBM binding z-score [4] | PBM binding z-score [5] | PBM binding z-score [6] | PBM binding z-score [7] | PBM binding z-score [8]
18 | CAAACTAGATCACAGAGGTCAAAGTCCGTGCGTA | 4.34 | 4.96 | 4.25 | 2.41 | 5.63 | 3.64 | 1.29 | 5.11
19 | CCTACTGGGCCACGAAAGGTCAGTGATTCAGTGA | 3.87 | 3.69 | 4.04 | -0.37 | 3.1 | 3.1 | 0.0818 | 0.0755
20 | GGAACGAGGGCAGGTTGATAGCAGAGTTTGATGG | 1.3 | 0.763 | 1.26 | 0.971 | 0.496 | 0.552 | 0.392 | 1.16
21 | TCTTGTAGATCAACCGGAGGTTAAGAAAGATCGA | 0.462 | 1.22 | 0.219 | 0.651 | 0.914 | 1.12 | -0.269 | -0.0131
22 | GCTTGTAGATCAAGCTTAAGAAAGACTAAGCTAA | -1.31 | -0.516 | -0.459 | -0.635 | -0.645 | -0.583 | -1.48 | -0.457
23 | TAGCCTAGGTCATGGGCTAGTATACCACGCGAAC | 2.79 | 4.26 | 4.32 | -0.132 | 3.45 | 3.07 | 0.81 | 0.156
24 | TATACAGGGGCAAAGGCCAGAGTACGAATGTCGA | 1.74 | 1.95 | 1.85 | 0.806 | 1.49 | 0.569 | -0.328 | 0.679
25 | CGAACTAGGTCATCCAGGACAGTTAATACATTGA | 3 | 3.93 | 4.66 | 2.41 | 2.99 | 3.54 | 2.15 | 2.37
26 | CGTCCAAGGTCAGGAGGTCAGTGAAAGCGACGTG | 5.53 | 7.05 | 7.08 | 2.75 | 6.98 | 4.05 | 2.68 | 2.82
27 | CCGAGTAGGTAATGGGGCATTCAGGCAACGGTGA | 0.64 | -0.0696 | 0.0893 | -0.575 | 0.0759 | 0.219 | 0.00825 | -0.22
28 | AATACCGGGTCACTAGGCCAGAGTAGGTACGAAT | 2.74 | 4.17 | 3.95 | 1.2 | 4.15 | 3.08 | 0.928 | 1.22
29 | ATCTCTAGGTAACAAGTTCCGTGAAAGAGAGGAC | 0.549 | 0.357 | 0.586 | -0.202 | 0.164 | 0.983 | 0.899 | 0.475
30 | CCTAACGGGTCACGAGGTTATAGCACGACGAGCG | 3.65 | 5.84 | 4.93 | 1.5 | 6.09 | 3.44 | 0.791 | 1.91
31 | ATATGTAGGTTACATCCTGGTCATTCAGGCTATG | 1.25 | 1.72 | 1.3 | 0.78 | 1.35 | 1.26 | 0.551 | 0.582
32 | TATACAGGGTCCAAGGCCAGAGTACGAATGTCGA | 1.18 | 0.986 | 1.15 | 1.17 | 0.823 | 0.402 | 0.398 | 2.03
33 | TCTTGTAGAACAACAGGAGGTTAAGAAAGATCGA | 0.958 | 0.377 | 0.286 | 0.511 | 0.875 | 0.726 | -0.422 | -0.182
34 | CGTCCAAGGTCAGCAGGTTAGTGAAAGCGACGTG | 4 | 5.37 | 6.05 | 2.64 | 4.17 | 3.57 | 2.06 | 1.76
